Test results taken from PubChem BioAssay (NCI).
Where “and” joins values, the source holds several entries; their conditions need not be identical. Equal values may be shown once. This is part of a sample that, as a whole, favours compounds with a hit. Of some 79,000 tested, about 15% had one in any assay. A number with no mark means an inactive call. Calls of active or inactive are those of the source. Cut-off read from the data, not from the text of the source: active = growth inhibition above about 70%; inactive = the rest.

experiment: NCI Yeast Anticancer Drug Screen. Data for the rad50 strain (AID 155);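 note: 0% = growth of vehicle-only cultures of the same strain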; conditions: S. cerevisiae rad50 strain growth inhibition; at 50.0 µM; stronger effect = higher value
Summary of the method: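 Compounds were tested on a yeast strain with an engineered DNA damage repair alteration; the reported value is growth inhibition normalised to vehicle treatment.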

SMILES | growth inhibition
O=[As]c1ccc(C(=O)O)cc1 (configuration not stated) | 11.2%
CCCC[As](CCCC)SC1OC(COC(C)=O)C(OC(C)=O)C(OC(C)=O)C1OC(C)=O (configuration not stated) | 98.6% (active)
O=C([O-])c1ccccc1Nc1ccccn1.O=C([O-])c1ccccc1Nc1ccccn1.[Ni+2] | -15%
Nc1cc(N)c([N+](=O)[O-])cc1[N+](=O)[O-] | 20.8%
C(#CCN1CCCCCC1)CN1CCCCCC1 | 0.55%
Cc1ccc(OP(=O)(Oc2ccc(C)c(C)c2)Oc2ccc(C)c(C)c2)cc1C | -3.7%
CCCCC(CC)C(=O)O (configuration not stated) | -12.6% and 33.9%
Nc1ncnc2c1ncn2C1OC(CO)C2NP(=O)(N(CCCl)CCCl)OC21 (configuration not stated) | 6.1% and 16.9%
NCCN.NCCN.[Cl-].[O]=[Re]=[O] | -8.05%
Br[CH](Br)[Hg][c]1ccccc1 | 99.2% (active)
CCCCOC1OCN(C2CCCCC2)CC1(C)C (configuration not stated) | 13.5%
O=C(NP(=O)(N1CC1)N1CC1)c1cc(I)ccc1I | -2.1%
Cc1cc(N(C)CCCl)ccc1N=Nc1ccccc1C(=O)O | 36.5%
CCCOC(=O)c1cncn1C(C)c1ccccc1 (configuration not stated) | 4.4%
CC[N+]1(CC)CC[N+](CC)(CC)CC1 | 22.9%
NC(N)=N/N=C/C(=N\N=C(N)N)C(O)C(O)C(O)C(O)CO (configuration not stated) | -10.3% and 44.2%
N.O=S(=O)(O)O.[Al] | 6.55%
